Only a selection was taken, and hits are over-represented in it overall.
ALOX12 inh: Primary qHTS assay for inhibitors of human arachidonate 12S-lipoxygenase (ALOX12): Round 2; Polyunsaturated fatty acid lipoxygenase ALOX12 (Homo sapiens), P18054; purified 12hLO, xylenol orange hydroperoxide absorbance; Potency, µM (titrated, usually from 108 µM), without a hit: at the highest dose activity change, negative = inhibition, usual class: inhibitors; actives 1.1% (n = 580,000); AID 1671190, 2021; note: potency is the fitted concentration of half-maximal effect
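Hydroperoxide product was detected by ferrous iron/xylenol orange as the 573 to 405 nm absorbance ratio. Arachidonic acid at 40 uM (final) was turned over for 30 min at room temperature by 150 nM human 12hLO, pH 7.0 Hepes buffer, after 15 min compound preincubation.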
DT40 TDP1 CPT: qHTS for Inhibitors of human tyrosyl-DNA phosphodiesterase 1 (TDP1): qHTS in cells in presence of CPT | chicken DT40 Tdp1-/-;hTDP1 cells + 20 nM CPT, ATP luminescence, 48 h | Potency, µM (doses to about 46.2 µM), inactives show at the highest dose activity change, negative = growth inhibition, hits mostly inhibitors | actives 12% (n = 420,000) | AID 686979, 2013; note: potency is the fitted concentration of half-maximal effect; nearly all actives have a fitted effect of over 55% in size
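Cell growth measured by CellTiter-Glo luminescence after a minimum 48 h, 37 C compound exposure with 20 nM CPT in Tdp1-knockout DT40 cells stably expressing hTDP1, seeded 400/well; qHTS titration format.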
TDP1 cell noCPT: qHTS for Inhibitors of human tyrosyl-DNA phosphodiesterase 1 (TDP1): qHTS in cells in absence of CPT. DT40 Tdp1-/- hTDP1 cells, no CPT, ATP luminescence, 48 h. Potency, µM (top dose mostly 46.2 µM), inactives show at the top dose activity change, negative = growth inhibition, most hits filed as inhibitors. actives 15% (n = 420,000); note: potency is the fitted concentration of half-maximal effect; nearly all actives have a fitted effect of over 55% in size
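Stably hTDP1-transfected Tdp1-null chicken DT40 cells were treated with library compounds minus camptothecin and grown for at least 48 hr at 37 °C, after which cellular ATP was quantified by luminescence.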
IL1B secr inh: qHTS for Inhibitors of Inflammasome Signaling: IL-1-beta AlphaLISA Primary Screen | THP-1 LPS/ATP IL-1B secretion, AlphaLISA, 16 h; stronger effect = lower value | activity change, % at 57.5 µM | actives 4.7% (n = 360,000); in the data active = activity change below about -50%; inconclusive = mostly about -30% to -49%
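Secreted IL-1B measured by AlphaLISA bead assay after 16 h compound exposure of THP-1 cells; compounds (final up to 57.5 uM) added 1 h before LPS (250 ng/mL) and ATP (1.25 mM) stimulation; lower signal means less secretion.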
HT1080NT lethal: qHTS for induction of synthetic lethality in tumor cells producing 2HG: qHTS for the HT-1080-NT fibrosarcoma cell line. HT-1080-NT fibrosarcoma viability, CellTiter-Glo ATP luminescence, 48 h. AID 686970, 2013. Potency, µM (titrated, usually from 46.1 µM), for the others: top-dose activity, negative = less viability, actives largely listed as cytotoxic. actives 1.6% (n = 360,000);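 note: NT is the 2HG producing partner of a matched IDH1 knockdown line; potency is the fitted concentration of half-maximal effect; 0% = DMSO-treated cells and -100% = media-only wells without cells; nearly all actives have a fitted effect of over 55% in size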
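Viability by CellTiter-Glo luminescence after 48 h compound exposure at 37C of HT-1080-NT cells (750/well, RPMI, 5% FBS). % activity scaled between DMSO wells and medium-only wells, then curve-fitted and categorized by curve class.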
HT1080 IDH1KD tx: qHTS for induction of synthetic lethality in tumor cells producing 2HG: qHTS for the HT-1080-IDH1KD cell line; Potency, µM (doses to about 46.1 µM), without a hit: top-dose activity, negative = toxicity, actives largely listed as cytotoxic; AID 686971, 2013; actives 2% (n = 360,000); HT-1080 IDH1 knockdown viability, ATP luminescence, 48 h;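 note: potency is the fitted concentration of half-maximal effect; 0% = DMSO wells and -100% = cell-free medium wells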
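HT-1080-IDH1KD cells (IDH1 knocked down), 750/well in RPMI with 5% FBS, treated with compound 48 h at 37 degrees C. Viability by CellTiter-Glo luminescence, normalised to DMSO and no-cell wells; concentration-response curves classed.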
The depositor's hits bear a star. Unless noted, calls come from the whole dose curve; as a rule, active = well fitted curve in the direction sought with a large enough effect; inconclusive = small, poorly fitted or top-dose-only effect, or another doubt; inactive = no such curve, though single readings can be large; an effect the other way counts as inactive or inconclusive. Unless noted, % is set by controls: 0 for no effect and ±100 for the full control effect.

`CC(=O)Nc1ccccc1C(=O)C(=O)Nc1ccc(Cl)cc1` gave ALOX12 inh -8%, DT40 TDP1 CPT -14%, TDP1 cell noCPT -21%, IL1B secr inh 6, HT1080NT lethal -4% and HT1080 IDH1KD tx -10%.
`COc1ccc2c(c1)c(C)cc[n+]2Cc1ccccc1` gave ALOX12 inh 9%, DT40 TDP1 CPT 2.6µM*, TDP1 cell noCPT 1.6µM*, IL1B secr inh -26, HT1080NT lethal 15µM* and HT1080 IDH1KD tx 23µM*.
C=CCN(Cc1cccs1)C(=O)c1ccncc1 was read as ALOX12 inh -10%.
For S=C(NCc1ccc(Cl)cc1)NC1CCN(Cc2ccccc2)CC1 the results were ALOX12 inh inconclusive, DT40 TDP1 CPT 18µM*, TDP1 cell noCPT 16µM*, IL1B secr inh -92*, HT1080NT lethal 23µM* and HT1080 IDH1KD tx 21µM*.
`CC(C)(C)c1ccc(C(=O)N2CCC(NC(=O)c3ccccc3)CC2)cc1` gave ALOX12 inh 10%, DT40 TDP1 CPT 15µM*, TDP1 cell noCPT inconclusive, IL1B secr inh 7, HT1080NT lethal -15% and HT1080 IDH1KD tx -2%.
Screening Cc1ccc(/C=C2\SC(=S)N(CC3CCCO3)C2=O)o1 (stereo not drawn) returned ALOX12 inh 6.3µM*, DT40 TDP1 CPT inconclusive, TDP1 cell noCPT inconclusive, IL1B secr inh -96*, HT1080NT lethal -1% and HT1080 IDH1KD tx -1%.
Fc1ccc(Oc2nc3ccccc3s2)c(Br)c1 was read as ALOX12 inh 42%.
`Cc1ccc(C)c(CN2C(=O)c3ccccc3S(=O)(=O)c3ccc(C(=O)N4CCc5ccccc54)cc32)c1` gave ALOX12 inh -13%, DT40 TDP1 CPT 5.8µM* and TDP1 cell noCPT 5.8µM*.
O=C(c1ccco1)N1CCCN(Cc2nc(-c3ccc4c(c3)OCO4)no2)CC1 was read as ALOX12 inh -13%, DT40 TDP1 CPT -10%, TDP1 cell noCPT 16µM*, IL1B secr inh 4, HT1080NT lethal -17% and HT1080 IDH1KD tx -1%.
COCCN1C(=O)c2ccccc2C(C(=O)NCc2ccco2)C1c1c[nH]c2ccccc12 (stereo not drawn) was read as ALOX12 inh 6%, DT40 TDP1 CPT -14%, TDP1 cell noCPT -12%, IL1B secr inh 17, HT1080NT lethal -1% and HT1080 IDH1KD tx -5%.
CC(C)c1ccc(-c2nnn(Cc3cc4c(cc3Br)OCO4)n2)cc1 was read as ALOX12 inh -9%.
COc1cccc(CC(=O)NC2CCN(c3cnn(C)c(=O)c3)CC2)c1 was read as ALOX12 inh -2%.
For CCCCNc1sc(S(=O)(=O)CC)nc1S(=O)(=O)c1ccc(C)cc1 the results were ALOX12 inh -2%, DT40 TDP1 CPT inconclusive and TDP1 cell noCPT 23µM*.
`CCO[C@@H]1OC(C(=O)NCc2ccccc2)=C[C@H](c2cn(C(C)=O)c3ccccc23)[C@H]1CCCO` gave ALOX12 inh inconclusive, DT40 TDP1 CPT inconclusive, TDP1 cell noCPT 18µM*, IL1B secr inh -54*, HT1080NT lethal -2% and HT1080 IDH1KD tx -6%.
For CCOC(=O)Cn1nnc(-c2ccc(SC)cc2)n1 the results were ALOX12 inh 0%, DT40 TDP1 CPT 7%, TDP1 cell noCPT -2%, IL1B secr inh 17, HT1080NT lethal 6% and HT1080 IDH1KD tx 11%.
For N/C(Cc1ccc(Cl)cc1)=N\OC(=O)Cc1ccc([N+](=O)[O-])cc1 the results were ALOX12 inh -16%, DT40 TDP1 CPT inconclusive, TDP1 cell noCPT inconclusive, IL1B secr inh -103*, HT1080NT lethal 6% and HT1080 IDH1KD tx 5%.

Screening results (PubChem BioAssay)
